The list is not random: actives were taken first. Their share in the collection is about 11%.
Pf growth 48h – inhibits P. falciparum growth in the first generation, 48 h | P. falciparum luciferase growth in erythrocytes, 48 h | Potency, µM (doses to about 28.7 µM), inactives show at the highest dose activity change, negative = inhibition, usual class: inhibitors | 5.9% of 310,000 active
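In quantitative HTS format, infected erythrocytes bearing luciferase-reporter parasites were treated for a single generation at 37 C. Luminescence after adding detection reagent served as the growth measure.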
AmpC detergent – blocks E. coli AmpC beta-lactamase in detergent assay | AmpC hydrolysis of nitrocefin, absorbance 480 nm, 0.01% Triton | Potency, µM (titrated, usually from 114 µM), without a hit: top-dose activity change, negative = inhibition, usual class: inhibitors | AID 485294 | P00811 | 0.041% of 370,000 active;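 further: 0% = no-compound wells and -100% = no-enzyme wells; nearly all actives have a fitted effect of over 25% in size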
Target sequence (P00811 whole entry, looked up): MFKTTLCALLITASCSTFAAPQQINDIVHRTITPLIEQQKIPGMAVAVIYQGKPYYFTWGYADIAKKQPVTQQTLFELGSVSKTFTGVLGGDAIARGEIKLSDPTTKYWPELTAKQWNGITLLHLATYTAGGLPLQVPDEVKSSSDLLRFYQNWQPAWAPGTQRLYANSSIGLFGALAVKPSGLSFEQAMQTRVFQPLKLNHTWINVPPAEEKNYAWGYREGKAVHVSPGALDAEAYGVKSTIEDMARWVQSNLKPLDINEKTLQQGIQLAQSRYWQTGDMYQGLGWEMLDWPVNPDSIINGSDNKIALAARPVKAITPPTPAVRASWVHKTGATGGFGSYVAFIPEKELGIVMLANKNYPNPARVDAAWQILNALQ
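AmpC (5.3 nM in the dispensed reagent) in 20 mM phosphate pH 7.0 with 0.01% (detergent screen) or 0.0001% Triton X-100 was preincubated with compounds for 15 min at room temperature. Nitrocefin was then added from an 800 uM solution, and hydrolysis was followed at 480 nm.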
AmpC inh no detg – AmpC beta-lactamase inhibition without detergent; 0.52% of 330,000 active; P00811; AmpC nitrocefin hydrolysis, absorbance 480 nm, 0.0001% Triton; Potency, µM (top dose mostly 57.1 µM), without a hit: top-dose activity change, negative = inhibition, hits mostly inhibitors;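 further: plate controls were no compound for no effect and no enzyme for full effect; nearly all actives have a fitted effect of over 20% in size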
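20 mM phosphate pH 7.0 + 0.01% (detergent screen) or 0.0001% Triton X-100; 5.3 nM AmpC reagent; cpd preinc 15 min RT; nitrocefin (800 uM stock) to start; A480 q20 s × 4 min; Activity was normalised to no-enzyme and no-compound control wells.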
HCV inhibitor – inhibitors of hepatitis C virus infection. 3.4% of 340,000 active. Huh7.5.1 HCVcc-Cre infection, luciferase reporter, 44 h. AID 651820. Potency, µM (series often up to 41.8 µM), for inactives: at the highest dose activity change, negative = inhibition, hits mostly inhibitors
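Seed cells (1,000/well) for 4 h; treat with compound and infect with HCVcc-Cre, moi about 0.5. Incubate 44 h, then detect luciferase activity.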
Pf growth 96h – inhibits malaria parasite growth, 96 h | Potency, µM (highest dose often 28.7 µM), for inactives: at the top dose activity change, negative = inhibition, most hits filed as inhibitors | 6.9% of 320,000 active | P. falciparum luciferase reporter growth, 96 h
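Luminescence readout: decreased luciferase signal marks inhibited growth of reporter-expressing P. falciparum in infected red cells (2% hematocrit, 0.05% parasitemia final), exposed to compound two generations (96 h, 37 C, 5% CO2).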
AMA1-RON2 inh – disrupts binding of P. falciparum AMA1 to RON2. AlphaScreen AMA1-biotinylated RON2 peptide binding. AID 720542. 0.2% of 360,000 active. Potency, µM (series often up to 58.2 µM), for the others: at the top dose activity change, negative = inhibition, most hits filed as inhibitors;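 further: 0% = vehicle wells and -100% = peptide control; nearly all actives have a fitted effect of over 45% in size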
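AMA1 (3D7) with his tag at 25 nM final met compounds first, then biotinylated RON2 peptide at 25 nM; detection used donor plus acceptor beads, 10 µg/mL apiece, read by AlphaScreen after 30 min at room temperature.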
* marks the source's active call; other numbers are inactive results. The call rests on the fitted dose curve; in most records, active means well fitted curve in the direction sought with a large enough effect; inconclusive means small, poorly fitted or top-dose-only effect, or another doubt; inactive means no such curve, though single readings can be large; an effect the other way counts as inactive or inconclusive. Unless noted, on the % scale 0 is the no-effect control and ±100 the full control effect; potency means the concentration at half of the fitted maximal effect.

For Cc1c(Cl)cccc1NC(=O)C(C)n1c(=O)cc(C)c2c(C)nn(-c3ccccc3)c21 (stereo unspecified) the results were AmpC detergent 12.9%.
For Cc1ccc(CCNC(=O)c2ccc(CNS(=O)(=O)c3ccc(F)cc3)cc2)cc1 the results were AmpC detergent 5.9%.
CCOc1ccc(CCNC(=O)c2ccc(OCc3c(C)noc3C)cc2)cc1OCC was read as Pf growth 48h inconclusive, AmpC detergent inconclusive, AmpC inh no detg 21.7%, HCV inhibitor inconclusive, Pf growth 96h 7.38µM* and AMA1-RON2 inh -22.2%.
`CCN(CC)S(=O)(=O)c1ccc(C)c(NC(=S)N2CCN(C/C=C/c3ccccc3)CC2)c1` gave Pf growth 48h inconclusive, AmpC detergent -2.5%, AmpC inh no detg 128.8%, HCV inhibitor 8.91µM*, Pf growth 96h inconclusive and AMA1-RON2 inh -3.0%.
For Cn1c(=O)c(Oc2cc(Cl)cc(Cl)c2)nc2ccccc21 the results were Pf growth 48h 4.7%, AmpC detergent 1.7%, AmpC inh no detg 0.398µM*, HCV inhibitor -21.4%, Pf growth 96h -0.4% and AMA1-RON2 inh 14.4%.
COc1ccc(S(=O)(=O)N2CCCCCC2)cc1C(=O)N1CCN(c2ccccc2O)CC1 was read as Pf growth 48h 2.33µM*, AmpC detergent -3.0%, AmpC inh no detg 66.3%, HCV inhibitor -9.6%, Pf growth 96h 4.65µM* and AMA1-RON2 inh -10.8%.
CC(C)(C)n1nnnc1C(c1ccncc1)N1CCCCCC1 (stereo unspecified) was read as Pf growth 48h -22.3%, AmpC detergent -2.6%, AmpC inh no detg 9.3%, HCV inhibitor 26.2%, Pf growth 96h inconclusive and AMA1-RON2 inh 2.3%.
`CN(CCOCCOc1ccc2ccccc2c1)Cc1ccccc1` gave AmpC detergent 2.5%, AmpC inh no detg 75.2%, HCV inhibitor -16.6%, Pf growth 96h 14.7µM* and AMA1-RON2 inh 6.0%.
CCOC(=O)c1cccc(Nc2cc(C)nc(C)n2)c1 was read as AmpC detergent 15.1%.
`COc1ccc(CN(Cc2ccco2)C(=O)COc2ccc(Cl)cc2C)cc1` gave AmpC detergent 21.2%.
`Cc1oc(-c2ccccc2Cl)nc1CN1CCCC1c1ccc(F)cc1` (stereo unspecified) gave Pf growth 48h inconclusive, AmpC detergent -5.5%, AmpC inh no detg 30.0%, HCV inhibitor -12.9%, Pf growth 96h 6.57µM* and AMA1-RON2 inh -21.0%.
For NS(=O)(=O)c1ccc(NC(=O)CN2CCN(c3ccc(F)cc3)CC2)cc1 the results were AmpC detergent -8.0%.
Cc1cccc(CNC(=O)Cn2nc(C)c3nn(-c4ccc(Cl)cc4)c(C)c3c2=O)c1 was read as AmpC detergent 5.4%.
For CC1=C(/C=C/C(C)=C/C=C/C(C)=C/CO)C(C)(C)CCC1 the results were Pf growth 48h inconclusive, HCV inhibitor -11.4%, Pf growth 96h 10.7µM* and AMA1-RON2 inh -15.6%.
O=C(NNc1nc(Nc2ccccc2)nc(N2CCOCC2)n1)Nc1ccc(Cl)cc1 was read as Pf growth 48h 10.4µM*, AmpC detergent 7.0%, AmpC inh no detg -4.4%, HCV inhibitor -20.5%, Pf growth 96h 177.9% and AMA1-RON2 inh 27.0%.
C/C(=N\NC(=O)C1(C)CC1(Br)Br)c1ccc([N+](=O)[O-])cc1 (stereo unspecified) was read as Pf growth 48h inconclusive, AmpC detergent -11.0%, AmpC inh no detg -22.3%, HCV inhibitor 16.3%, Pf growth 96h inconclusive and AMA1-RON2 inh 10.8%.
C=C[C@@H](C)N(Cc1ccc(OC)cc1)S(=O)(=O)N(Cc1ccccc1)[C@H](C=C)C(C)C was read as Pf growth 48h 3.29µM*, AmpC detergent 9.0%, AmpC inh no detg -28.2%, HCV inhibitor 14.4%, Pf growth 96h inconclusive and AMA1-RON2 inh 29.7%.
Screening COc1ccc(OC)c(NC(=O)CSc2nc(C)cs2)c1 returned Pf growth 48h -0.4%, AmpC detergent inconclusive, AmpC inh no detg -24.5%, HCV inhibitor 25.1µM* and AMA1-RON2 inh -4.6%.

Source: PubChem
